The panel holds about 79,000 compounds, 15% with a hit somewhere; the sample as a whole holds those more often. The source made the active and inactive calls. No stated cut-off is given here; in the data, active means growth inhibition above about 70%; inactive means the rest.
Assay: NCI Yeast Anticancer Drug Screen. Data for the bub3 strain (AID 167)
Details: S. cerevisiae bub3 mutant strain, stronger effect = higher value
Procedure: Growth inhibition of yeast strains with defined genetic alterations is measured as a screen for potential anti-cancer activity. Selected strains with alterations in DNA damage repair or cell cycle control were exposed to compounds and growth inhibition was measured relative to vehicle treated controls. The strain used in this assay is bub3

[1] = at 5.0 µM (retest, dose inferred, filed as 0.5)
[2] = at 50.0 µM (retest, dose inferred, filed as 5.0)

| SMILES | growth inhibition [1] | growth inhibition [2] | growth inhibition (at 50.0 µM) |
| --- | --- | --- | --- |
| CCOC(=O)c1cc(C)ccc1-c1ccc(C)cc1C(=O)OCC | 6% (inactive) | 46% (inactive) | 86.8% (active) |
| CC(=O)Oc1cc2c(=O)oc3c(OC(C)=O)c(OC(C)=O)c(OC(C)=O)c4c(=O)oc(c1OC(C)=O)c2c34 | 45% (inactive) | 71% (active) | 88.3% (active) |
| CCN(CC)CCOc1ccc(C(=C2CCCCC2)c2ccc(OCCN(CC)CC)cc2)cc1 | 31% (inactive) | 31% (inactive) | 76.8% (active) |
| Cc1cccc2c(CBr)cc(=O)[nH]c12 | 12% (inactive) | 96% (active) | 94.2% (active) |
| CN(C)CC(O)c1cc(-c2ccc(Cl)c(Cl)c2)nc2c(Cl)cc(Cl)cc12 (configuration not stated) | 0% (inactive) | 75% (active) | 98.3% (active) |
| COC(=O)CCC(NC(=S)N/N=C(\C)c1cnc2ccccc2n1)C(=O)OC (configuration not stated) | 12% (inactive) | 12% (inactive) | 26.8% (inactive) |
| Cc1ccsc1C(=S)Nc1ccc(Cl)c(/C=N/OC(C)C)c1 | 13% (inactive) | 43% (inactive) | 23.1% (inactive) |
| O=S(=O)(CC(Br)c1ccccc1)CC(Br)c1ccccc1 (configuration not stated) | 4% (inactive) | 42% (inactive) | 63.2% (inactive) |
| Fc1cccc(CSc2ncnc3c2ncn3C2CCCS2)c1 (configuration not stated) | 1% (inactive) | 82% (active) | 90% (active) |
| C=CC(=O)Oc1ccccc1/C=C/C(=O)CCCCCC | 0% (inactive) | 95% (active) | 83.1% (active) |
| CCOCCOC(=O)c1cc([N+](=O)[O-])cc([N+](=O)[O-])c1 | -8% (inactive) | 94% (active) | 91.7% (active) |
| Oc1ccc(O)c2c1CC=C(Cl)C2 | 26% (inactive) | 83% (active) | 56.5% (inactive) |
| COC1=C(C)C(=O)C2=C(C1=O)C1C3CC4=C(C(=O)C(OC)=C(C)C4=O)C(CNC(=O)C(C)=O)N3C(C#N)C(C2)N1C (configuration not stated) | 22% (inactive) | 98% (active) | 90.2% (active) |
| Cc1ccc(C2COc3cc(O)c(O)cc3C2)cc1 (configuration not stated) | 32% (inactive) | 99% (active) | 99.6% (active) |

Reference: PubChem BioAssay (NCI)
